# PMC4336329 (PLoS ONE, 2015)
# Hit rate of the full screen: of about 310,000 compounds, about 14,000 (4.5%) showed an effect of 50% or more. The effect is printed as a negative number. The entries come from a sample that favours strong results as a whole.
# Biological target: human ether-à-go-go-related gene (hERG) potassium channel (human, UniProt Q12809)
# Experiment: primary screen, population patch clamp on CHO cells stably expressing hERG; higher = less effect of the substance
# 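Also: peak tail current of the secondary pulse compared with the same well before compound.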
# Chain of human ether-à-go-go-related gene (hERG) potassium channel (Q12809 whole entry, looked up): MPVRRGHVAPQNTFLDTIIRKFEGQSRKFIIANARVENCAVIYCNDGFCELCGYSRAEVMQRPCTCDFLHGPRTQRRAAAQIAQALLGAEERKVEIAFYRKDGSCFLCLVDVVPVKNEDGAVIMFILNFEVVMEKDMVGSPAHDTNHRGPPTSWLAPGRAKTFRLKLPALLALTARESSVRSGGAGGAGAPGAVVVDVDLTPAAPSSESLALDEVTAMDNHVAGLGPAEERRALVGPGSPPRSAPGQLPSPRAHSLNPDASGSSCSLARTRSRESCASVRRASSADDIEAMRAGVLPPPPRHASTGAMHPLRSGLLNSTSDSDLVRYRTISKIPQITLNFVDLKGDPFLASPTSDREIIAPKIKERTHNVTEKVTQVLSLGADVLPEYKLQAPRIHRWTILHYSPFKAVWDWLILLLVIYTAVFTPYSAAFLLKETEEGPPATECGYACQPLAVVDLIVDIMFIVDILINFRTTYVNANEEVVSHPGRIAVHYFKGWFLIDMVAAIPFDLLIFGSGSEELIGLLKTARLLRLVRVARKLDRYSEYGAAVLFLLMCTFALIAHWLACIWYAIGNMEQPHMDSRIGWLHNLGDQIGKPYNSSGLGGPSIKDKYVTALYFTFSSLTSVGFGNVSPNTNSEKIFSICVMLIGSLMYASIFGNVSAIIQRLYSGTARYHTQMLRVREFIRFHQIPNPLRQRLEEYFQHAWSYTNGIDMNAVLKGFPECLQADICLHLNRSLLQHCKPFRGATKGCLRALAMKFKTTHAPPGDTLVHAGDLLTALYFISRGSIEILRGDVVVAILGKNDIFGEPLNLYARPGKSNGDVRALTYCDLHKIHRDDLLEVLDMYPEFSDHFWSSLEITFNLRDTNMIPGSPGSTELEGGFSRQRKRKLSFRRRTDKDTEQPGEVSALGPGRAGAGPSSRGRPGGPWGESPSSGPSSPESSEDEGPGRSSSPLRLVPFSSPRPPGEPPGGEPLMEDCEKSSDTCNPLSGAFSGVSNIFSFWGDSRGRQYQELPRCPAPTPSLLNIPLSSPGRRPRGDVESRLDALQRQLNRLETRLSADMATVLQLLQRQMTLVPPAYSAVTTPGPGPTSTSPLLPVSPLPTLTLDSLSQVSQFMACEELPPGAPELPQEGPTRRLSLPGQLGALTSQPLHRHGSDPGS
row,SMILES,"hERG current change (%, negative = inhibition) at 10uM"
1,Cc1cccc(C(=O)N2CCCN(C(=O)c3cccc(C)c3)CC2)c1,-0.26%
2,Cc1cc(NC(=O)CCC(=O)N(CC(=O)NC2CCCC2)c2ccc(Cl)cc2)no1,-16.7%
3,Cc1cc(C(=O)c2ccc3ccccc3c2)c(C)o1,2.09%
4,O=C(COc1ccc(Br)cc1Br)NC(=S)N1CCCc2ccccc21,-2.7%
5,Clc1ccc(SCCCCn2ccnc2)cc1,-53%
6,COc1ccc(NC(=O)CCCC2=NS(=O)(=O)c3ccccc3N2)cc1,17%
7,Cc1ccc(C(=O)NCCc2ccccc2)cc1,-1.2%
8,Cl.Clc1ccccc1CSc1nnc([C@@H]2CCCN2)o1,15.1%
9,Cn1c(CN2CCCCC2)nc2cc(NC(=O)c3ccc(F)cc3)ccc21,-54.2%
10,CCn1nc(C)c(CNC(=O)CCc2nnc(Cc3c[nH]c4ccccc34)o2)c1C,42%
11,Cc1nc(C)c(-c2ccc(SCc3ccccc3F)nn2)s1,4.94%
12,CSc1ccccc1C(=O)N1CCN(c2ccc(F)cc2)CC1,-17.5%
13,CCOC(=O)N(Cc1ccccc1)Cc1ccc(C(=O)N[C@@H](Cc2ccccc2)C(=O)O)cc1,13.8%
14,O=C(NCC1CCCO1)c1cc(-c2ccc(F)cc2)no1 (stereo not shown),0.634%
15,O=C(CSc1nnc2n(C3CCCCC3)c(=O)c3ccccc3n12)OC1CCCCC1,-4.92%
16,COc1ccccc1CC(=O)N1CCCC(CCC(=O)NCc2ccccc2F)C1 (stereo not shown),2.97%
17,Cn1c(SCC(=O)N2CCN(Cc3ccccc3)CC2)nnc1-c1ccncc1,-2.39%
18,CC(C)OC(=O)c1c(N)n(CC2CCCO2)c2nc3ccccc3nc12 (stereo not shown),-29.3%
19,Cc1ccc(C(=O)Nc2cccc(S(=O)(=O)N3CCOCC3)c2)cc1[N+](=O)[O-],24.5%
20,CN(C(=O)c1cccnc1)c1nnc(-c2cccnc2)s1,14.4%

row,SMILES,"hERG current change (%, negative = inhibition) at 10uM"
1,COc1ccc2nc(N3CCN(C(=O)C4COc5ccccc5O4)CC3)sc2c1 (stereo not shown),-61.2%
2,O=C(Nc1cc(C(F)(F)F)ccc1Cl)C(NCc1ccccc1)c1ccccc1 (stereo not shown),2.13%
3,CC1CCN(CC(=O)N2CCCc3c2c(=O)oc2ccc(OCc4ccccc4)cc32)CC1,-10.5%
4,O=C(NCC1CC1)Nc1ccc(Cl)cc1,17.7%
5,COc1ccccc1C(=O)N(CCC1CCCN1C)c1nc2ccccc2s1 (stereo not shown),-50.9%
6,CCCOc1ccc(S(=O)(=O)NCCN2CCOCC2)c2ccccc12,-23.3%
7,COc1ccc(-c2cn[nH]c2-c2ccc(OCc3ccc([N+](=O)[O-])cc3)cc2O)cc1,-9.1%
8,CCCCN(C)Cc1c(C)[nH]c2c(ccc3ccccc32)c1=O,-73.6%
9,O=C(c1ccc(Cl)cc1)N1CCN(c2cccc3[nH]ccc23)CC1,3.68%
10,Cl.Nc1ccc(N2CCN(CCCCN3C(=O)C4CCCN4C3=O)CC2)cc1.O (stereo not shown),-9.33%
11,CC(C)=CCCC(C)CN1CCC(n2nccc2NC(=O)c2cccnc2)CC1 (stereo not shown),-52.1%
12,COc1ccc(CCNC(=O)c2nnn(CC(=O)Nc3ccc(C)cc3C)c2N)cc1OC,13.8%
13,COc1ccc(-c2csc3ncnc(N4CCN(C(=O)c5ccco5)CC4)c23)cc1,-75.3%
14,COc1ccc(C(=O)/C=C2\Sc3ccccc3N2C)cc1,11.1%
15,Cc1c(NC(=O)CN2CCN(c3ccc([N+](=O)[O-])cc3)CC2)c(=O)n(-c2ccccc2)n1C,-50.1%
16,CC1(C)Cc2c(C#N)c(N3CCOCC3)nc(-c3ccccc3)c2CO1,-12.1%
17,Cc1cc(C(F)(F)F)c(C#N)c(SCC(=O)NC2CC2)n1,-4.11%
18,Cc1ccc(-c2noc(CN(C(=O)CCCCCN3C(=O)c4ccccc4C3=O)C(C)C)n2)cc1,-15.3%
19,CC(O)CNCCNCc1c(OCc2ccccc2)ccc2ccccc12.Cl (stereo not shown),-34.6%
20,COc1ccc(NC(=O)c2ccc(-c3ccc(-c4noc(C)n4)cc3C)cc2)cc1N1CCN(C)CC1.Cl,-76%

row,SMILES,"hERG current change (%, negative = inhibition) at 10uM"
1,O=C(NCCCN1CCc2ccccc2C1)C1CCN(c2nnc(-n3cccc3)s2)CC1,-55.6%
2,CC(=O)Nc1ccccc1OCCOc1ccc(Br)cc1,-1.67%
3,CC1=Nn2c(nnc2-c2ccco2)SC1,-3.87%
4,C#CC(C)(C)NC(=O)c1ccccc1OC,1.69%
5,O=C(O)c1cc(N/N=C/c2c[nH]c3ccccc23)ccc1Cl,10.3%
6,CC(CCc1ccccc1)NC(=O)COC(=O)CC1CC2CCC1C2 (stereo not shown),-6.07%
7,CCOC(=O)C1=C(CN2CCC(C)CC2)NC(=O)NC1c1ccc(Cl)cc1 (stereo not shown),-37.6%
8,CCC1(C)Cc2ccccc2-c2c1c(=O)n(-c1ccc(C)cc1)c1nnnn21 (stereo not shown),2.8%
9,CCOC(=O)C1CCN(S(=O)(=O)c2ccc(CN3C(=O)c4cccnc4C3=O)cc2)CC1,-9.61%
10,CCc1ccc2c(CN(CC)Cc3nc4ccccc4c(=O)[nH]3)cc(=O)oc2c1,-71.6%
11,Cc1ccc(C)c(NC(=S)N2CCN(c3cccc(C(F)(F)F)c3)CC2)c1,7.13%
12,CCCc1nc(SCC(=O)Nc2nnc(SCC)s2)c2c(=O)n(C)c(=O)n(C)c2n1,3.68%
13,COC1=CC(=O)C(O)=C(CCCCCCC/C=C/CCCCCCCC2=C(O)C(=O)C=C(OC)C2=O)C1=O,-3%
14,Cc1cccc(C)c1-n1nnnc1C(C)(C)N1CCN(N=O)CC1,14.7%
15,Cc1ccc(-c2nc(NCCN(C)C)c3ccccc3n2)cc1,-44.9%
16,CCC1Oc2ccc(C)cc2N(CC(=O)NCCCN2CCCCC2C)C1=O (stereo not shown),3.15%
17,COc1cc(/C=N/NS(=O)(=O)c2ccc(Br)cc2)ccc1O,1.58%
18,CN(CC(=O)Nc1cccc(F)c1)C(=O)CCNC(=O)c1ccco1,16.7%
